Screening data: PubChem, National Center for Advancing Translational Sciences (NCATS)
G9a block: G9a (human) methyltransferase inhibition | G9a H3K9 monomethylation, AlphaScreen, 2 h | Potency, µM (top dose mostly 102 µM), for the others: top-dose activity, negative = inhibition, actives largely listed as inhibitors | AID 504332 | 8.8% of 350,000 active | Q96KQ7; note: potency is the fitted concentration of half-maximal effect; nearly all actives have a fitted effect of over 75% in size
Target sequence (Q96KQ7 913-1193 limits assumed): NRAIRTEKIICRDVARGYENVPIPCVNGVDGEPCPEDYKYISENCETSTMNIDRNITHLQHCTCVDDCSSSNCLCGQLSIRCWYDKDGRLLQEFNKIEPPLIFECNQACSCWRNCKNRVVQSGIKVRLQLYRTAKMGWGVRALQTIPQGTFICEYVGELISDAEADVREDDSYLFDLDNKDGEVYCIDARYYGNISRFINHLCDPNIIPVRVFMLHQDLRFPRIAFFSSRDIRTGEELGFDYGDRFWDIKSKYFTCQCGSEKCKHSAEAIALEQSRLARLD
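Methyltransferase reactions run at room temperature for 2 h (20 nM enzyme, 500 nM biotin-H3K9 peptide, 20 uM SAM) after a 15 min compound preincubation; product detected by AlphaScreen beads and anti-H3K9me1 antibody.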
Coupling enz: coupling enzyme interference in Giardia aldolase counter-screen; coupling enzyme system counterscreen, AmpLite Red fluorescence; activity change, negative = inhibition, % at 58.2 µM, hits read low; AID 2472; 0.67% of 290,000 active; in the data active = activity change below about -30%
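Counterscreen of the coupled detection system alone, without aldolase: glyceraldehyde-3-phosphate coupling enzymes plus AmpLite Red readout. Compounds at 57.5 uM final, 10 min RT preincubation, 20 min RT reaction, fluorescence 525/598 nm.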
Tau FP inhib: inhibitors of human tau fibril formation. P10636. K18 P301L tau heparin fibrillization, Alexa594 FP, 6 h. Potency, µM (highest dose often 57.7 µM), without a hit: top-dose activity, negative = inhibition, actives largely listed as inhibitors. 0.39% of 280,000 active. AID 1468; note: potency is the fitted concentration of half-maximal effect; nearly all actives have a fitted effect of over 55% in size
Target sequence (P10636 561-689 P618L limits assumed): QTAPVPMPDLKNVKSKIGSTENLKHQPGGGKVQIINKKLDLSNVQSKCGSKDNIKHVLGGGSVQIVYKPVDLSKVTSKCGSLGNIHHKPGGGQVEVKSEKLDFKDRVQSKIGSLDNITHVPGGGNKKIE
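Human tau K18 […] P301L fragment, 15 uM unlabeled plus 0.24 uM Alexa 594-labeled tau (final), with compound and 20 uM heparin in 100 mM sodium acetate pH 7; 6 hr at 37 C, then Alexa 594 FP read.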
Tau fluor cs: counter-screen for tau fibril formation inhibitors | tau K18 P301L Alexa594 fluorescence, heparin fibrillization | Potency, µM (highest dose often 57.7 µM), inactives show at the highest dose activity change, negative = decrease | 0.93% of 280,000 active | AID 1463; note: potency is the fitted concentration of half-maximal effect; nearly all actives have a fitted effect of over 55% in size
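Human K18 P301L tau (15 uM unlabeled plus 0.24 uM Alexa 594-labeled, final) in 100 mM sodium acetate pH 7 was mixed with compound and 20 uM heparin and incubated 6 hr at 37 C.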
Tau fibril ThT: tau fibrillization inhibition (ThT binding); P10636; recombinant tau K18 P301L (four-repeat tau fragment), heparin-induced fibrillization, ThT fluorescence; Potency, µM (doses to about 57.4 µM), inactives show at the top dose activity, negative = inhibition, most hits filed as inhibitors; 2.1% of 270,000 active; note: potency is the fitted concentration of half-maximal effect; nearly all actives have a fitted effect of over 55% in size
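In this qHTS, human K18 P301L tau is incubated with compound and heparin for 6 hr at 37 C, and Thioflavin T fluorescence then reports fibril load.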
Sfp inh: blocks B. subtilis Sfp PPTase activity; Q9F4F7; Biochemical Sfp PPTase activity, qHTS; Potency, µM, without a hit: largest response in the series, negative = inhibition, hits mostly inhibitors; 3.5% of 310,000 active;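 note: the enzyme is Sfp with the accession as filed and its product quenches rhodamine fluorescence; potency is the fitted concentration of half-maximal effect; 0% = enzyme reaction without inhibitor and -100% = no enzyme wells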
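Fluorescence-quenching assay with 15 nM Sfp, 5 uM rhodamine-CoA and 12.5 uM BHQ-2-labelled ybbR peptide in pH 7.6 Hepes/MgCl2 buffer. Enzyme was pre-incubated with compound for 15 min at room temperature. Rate was taken from the 30-min fluorescence change (525/598 nm).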
Numbers without * were called inactive; u = inconclusive; x = no result given; [ ] = another dose, or the depositor's remark. Sampled rows, rich in hits. Any-hit rate of the full collection: about 11%. Unless noted, calls come from the whole dose curve; as a rule, active = well fitted curve in the direction sought with a large enough effect; inconclusive = small, poorly fitted or top-dose-only effect, or another doubt; inactive = no such curve, though single readings can be large; an effect the other way counts as inactive or inconclusive. Unless noted, % is set by controls: 0 for no effect and ±100 for the full control effect.

SMILES	G9a block	Coupling enz	Tau FP inhib	Tau fluor cs	Tau fibril ThT	Sfp inh
CN(C(=O)CCCN1C(=O)c2ccccc2C1=O)C1CCCCC1	-9.4%[12.7 µM]	x	x	x	x	x
Cc1ccc(NC(=O)CN2CCN(C3CCCCC3)C(=O)C2=O)cc1	23.4%[59 µM]	x	-7.3%	-0.4%	3.4%	x
Oc1ccc(COC2CCN(Cc3ccccc3)C2)c2cccnc12 (centres undefined)	-3.2%[12.7 µM]	x	x	x	x	x
COc1ccc(NC(=O)CSCC(=O)Nc2sccc2C#N)cc1	39.8µM*	x	x	x	x	x
Cc1sc(-c2cccnc2)nc1OC(=O)C1CC1	20µM*	3.3	-22.4%	-16.1%	u	u
CCCc1nc(NC(=O)c2ccccc2)nc(NC(=O)c2ccccc2)n1	70.8µM*	0.1	-10.8%	-20.3%	-9.0%	-11.0%
CCOc1ccc(N2CC(C(=O)Nc3nnc(Cc4ccc(OC)cc4)s3)CC2=O)cc1 (centres undefined)	10µM*	-13.4	x	x	x	-8.1%
COc1ccc(C2=NN(CN3C(=O)C(=O)c4ccccc43)C(c3ccc(OC)cc3)C2)cc1 (centres undefined)	44.7µM*	-2.6	u	-1.4%	-2.1%	-3.8%
Cc1ccc2onc(CC(=O)N3CCN(c4ccc(F)cc4)CC3)c2c1	-9.2%[59 µM]	x	9.1%	7.1%	0.6%	x
CCCCN1C(C(=O)c2ccccc2)=C(OC(C)=O)c2ccccc2S1(=O)=O	u	x	u	-23.4%	u	x
CC(C)CN(C(=O)COC(=O)C(C)N1C(=O)c2ccccc2C1=O)c1c(N)n(Cc2ccccc2)c(=O)[nH]c1=O (centres undefined)	35.5µM*	x	x	x	x	x
O=C1c2ccccc2NC(c2cc(Cl)cc(Cl)c2O)N1Cc1cccnc1 (centres undefined)	79.4µM*	11.0	x	x	x	-3.3%
CN(C)CC(=O)Nc1cc(C(F)(F)F)ccc1Cl	14.5%[59 µM]	-0.3	2.1%	1.6%	-7.5%	-15.3%
COc1ccc(OC)c(S(=O)(=O)NCc2ccc3c(c2)CCN3C(=O)c2cccc(C)c2)c1	5.1%[59 µM]	x	8.0%	-9.6%	1.1%	x
O=C(/C=C/c1ccco1)NC(=S)Nc1ccccc1N1CCOCC1	u	-0.5	-2.7%	-27.5%	-17.8%	-0.8%
O=[N+]([O-])c1ccc(NNS(=O)(=O)c2cc(Cl)ccc2Cl)nc1	-7.0%[0.501 µM]	x	x	x	x	35.5µM*
Cc1ccccc1CSCC(=O)NC(=O)NCc1ccco1	44.7µM*	3.7	-1.7%	-6.6%	-10.1%	7.7%
CCN(CC)CCCOc1nc(C)nc2c1oc1ccccc12	35.5µM*	2.2	-3.7%	-6.7%	-1.1%	10.4%
O=C(O)c1cccc(NC(=O)c2cc3cc(Br)cc(Br)c3oc2=O)c1	-49.9%[59 µM]	x	-4.2%	-9.4%	u	x
COc1cccc([C@@H]2Oc3ccc(Br)cc3C[C@H]2O)c1	x	-0.7	3.7%	-10.4%	-9.5%	19.3%
COc1cccc(/C=N/N2CCN(C3c4ccccc4-c4ccccc43)CC2)c1O	35.5µM*	1.8	-3.0%	-21.1%	-12.5%	7.0%
Cc1cccc(-c2noc(-c3ccc(Cl)cc3[N+](=O)[O-])n2)c1	25.1µM*	-1.2	14.0%	u	u	2.3%
Cc1ccc2oc(=O)n(CCNC(=O)Nc3ccc(Cl)cc3)c2c1	2.1%[59 µM]	x	u	u	0.1%	x
CN1CCN(/N=C/c2cccc(Cl)c2Cl)CC1	39.8µM*	0.7	-7.1%	-3.0%	-0.2%	3.1%
